Screening results deposited in PubChem BioAssay by National Center for Advancing Translational Sciences (NCATS).
G9a block: G9a (human) methyltransferase inhibition | Potency, µM (titrated, usually from 102 µM), without a hit: at the highest dose activity, negative = inhibition, actives largely listed as inhibitors | actives 8.8% (n = 350,000) | G9a H3K9 monomethylation, AlphaScreen, 2 h | AID 504332; further: potency means the concentration at half of the fitted maximal effect; nearly all actives have a fitted effect of over 75% in size
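AlphaScreen read-out: biotin-H3K9 peptide (500 nM) methylation by 20 nM enzyme with 20 uM SAM, 2 h at room temperature after 15 min compound preincubation; anti-monomethyl H3K9 antibody plus donor/acceptor beads, 10 min dark.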
VDR inhibitor: blocks the human vitamin D receptor; VDR-SRC2-3 peptide fluorescence polarization, 2 h; P11473; Potency, µM, for the others: max response, negative = inhibition, actives largely listed as inhibitors; actives 0.93% (n = 400,000); further: potency means the concentration at half of the fitted maximal effect
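Compounds are added to VDR with labelled SRC2-3 coactivator peptide and held 2 h at room temperature. Inhibition of the VDR–peptide interaction is then read as a change in fluorescence polarization.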
Sfp inh: blocks B. subtilis Sfp PPTase activity; Biochemical Sfp PPTase activity, qHTS; Potency, µM, without a hit: largest response in the series, negative = inhibition, most hits filed as inhibitors; actives 3.5% (n = 310,000); AID 1490; Q9F4F7;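 further: the enzyme is Sfp with the accession as filed and its product quenches rhodamine fluorescence; potency means the concentration at half of the fitted maximal effect; 0% = enzyme reaction without inhibitor and -100% = no enzyme wells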
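Sfp 15 nM + cpd, 15 min RT; start w/ rhodamine-CoA 5 uM, BHQ-2-YbbR 12.5 uM (final); 50 mM Hepes pH 7.6, 10 mM MgCl2, 0.01% NP-40, 0.01% BSA; read 525/598 nm at 0 and 30 min.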
Mm-Cpn inhibitor: inhibitors of Methanococcus maripaludis chaperonin TRiC (MmCpn) | purified Mm-Cpn ATPase, ADP Transcreener TR-FRET | Potency, µM (titrated, usually from 76.9 µM), inactives show top-dose activity, negative = inhibition, usual class: inhibitors | actives 0.031% (n = 330,000); further: potency means the concentration at half of the fitted maximal effect; nearly all actives have a fitted effect of over 80% in size
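Quantitative HTS used 25 nM Mm-CPN and 10 uM ATP in magnesium/KCl Tris buffer, pH 7.4, with 1 mM DTT. Hydrolysis ran 30 min at 37°C; ADP was read by HTRF.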
PLK1 PBD block: blocks phosphopeptide binding to human PLK1 polo-box domain; P53350; Plk1 PBD binding of FITC phosphopeptide, fluorescence polarization; Potency, µM, for inactives: max response, negative = inhibition, usual class: inhibitors; AID 720504; actives 2.8% (n = 360,000); further: potency means the concentration at half of the fitted maximal effect; series mostly up to about 57 µM; nearly all actives have a fitted effect of over 65% in size
Target sequence (P53350 whole entry, looked up, the tested form may be a part): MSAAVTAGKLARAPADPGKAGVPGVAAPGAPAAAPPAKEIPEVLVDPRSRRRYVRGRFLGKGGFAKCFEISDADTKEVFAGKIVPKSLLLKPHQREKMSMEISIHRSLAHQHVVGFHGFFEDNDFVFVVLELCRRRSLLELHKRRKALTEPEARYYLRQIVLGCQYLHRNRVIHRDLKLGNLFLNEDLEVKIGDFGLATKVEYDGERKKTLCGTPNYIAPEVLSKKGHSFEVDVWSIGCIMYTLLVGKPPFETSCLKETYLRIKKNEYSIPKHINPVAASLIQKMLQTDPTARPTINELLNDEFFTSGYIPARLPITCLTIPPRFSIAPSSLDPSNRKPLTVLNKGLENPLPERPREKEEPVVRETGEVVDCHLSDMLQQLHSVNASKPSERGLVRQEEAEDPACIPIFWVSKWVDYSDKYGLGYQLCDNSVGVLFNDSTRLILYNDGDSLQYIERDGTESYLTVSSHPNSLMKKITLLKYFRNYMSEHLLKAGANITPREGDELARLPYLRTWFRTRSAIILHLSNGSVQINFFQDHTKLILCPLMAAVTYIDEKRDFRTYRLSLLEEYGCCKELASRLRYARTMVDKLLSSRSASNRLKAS
CCT modulator: cytosolic chaperonin activity modulation. purified chaperonin ATPase assay, HTRF ADP detection, 30 min. activity change, % (no concentration beside the values), hits read low. actives 0.3% (n = 360,000); in the data active means activity change below about -30%
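Nucleotide hydrolysis assay: TRiC at 20–40 nM final (set by batch activity) with 10 uM ATP, 30 min at 37 °C, in presence of 76 uM compound. Detection by competitive ADP HTRF, 30 min ambient.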
Numbers without * were called inactive; ? = inconclusive; . = not tested or not shown; [ ] = remark or other dose. Sampled rows, rich in hits. Any-hit rate of the full collection: about 10%. Unless noted, the call rests on the fitted dose curve; in most records, active means well fitted curve in the direction sought with a large enough effect; inconclusive means small, poorly fitted or top-dose-only effect, or another doubt; inactive means no such curve, though single readings can be large; an effect the other way counts as inactive or inconclusive. Unless noted, on the % scale 0 is the no-effect control and ±100 the full control effect.

SMILES	G9a block	VDR inhibitor	Sfp inh	Mm-Cpn inhibitor	PLK1 PBD block	CCT modulator
Cc1ccccc1OCCC(=O)OCC(=O)N(C)c1c(N)n(Cc2ccccc2)c(=O)[nH]c1=O	45µM*	0%	5%	0%	-3%	-1
CC(=O)Nc1cccc(-c2nnc(SCC(=O)c3cc([N+](=O)[O-])ccc3Cl)o2)c1	-38%[59 µM]	13%	.	.	.	.
Cc1cccc(Oc2nc3ccccn3c(=O)c2/C=C(\C#N)c2nc3ccccc3s2)c1C	5.6µM*	?	.	.	.	.
CN1C(=O)/C(=C/c2cc(C(C)(C)C)c(O)c(C(C)(C)C)c2)NC1=S	13µM*	-7%	14%	-1%	0%	-6
Cc1cc(C=O)c(C)n1-c1cccc(C(=O)O)c1	40µM*	-19%	8%	-1%	-24%	1
Cc1ccccc1Nc1c(-c2ccc(Br)o2)nc2ccc(Cl)cn12	-31%[59 µM]	-17%	.	.	.	.
O=C(/C(=C/O)N=Nc1cccc(C(F)(F)F)c1)c1ccccc1	45µM*	-4%	-3%	0%	-12%	-10
CCc1cc2c(SCc3nc4sc(C(C)=O)c(C)c4c(=O)[nH]3)ncnc2s1	20µM*	-2%	-9%	-15%	-7%	-4
CCOc1cc2sc(N3CCC(C(=O)Nc4ccccc4Cl)CC3)nc2cc1Br	-4%[59 µM]	-10%	.	.	.	.
CCOc1ccc(-c2cc3c(=O)n(Cc4nc(-c5ccc(OCC)c(OC)c5)oc4C)ccn3n2)cc1Cl	5%[59 µM]	-12%	.	.	.	.
O=c1[nH]c2cc3c(cc2cc1CN(Cc1ccccc1)Cc1nnnn1Cc1ccco1)OCCO3	25µM*	?	11µM*	-4%	?	1
CCOc1ccccc1NC(=O)Cn1c(=O)n(CCC(=O)NCc2ccc3c(c2)OCO3)c(=O)c2ccccc21	30%[59 µM]	2%	.	.	.	.
CN(C)c1ccc(N2CC(C)(C)C2=O)cc1	10µM*	4%	1%	-7%	-3%	0
Cc1cccc(NC(=O)Cn2c(O)c(N=NC(N)=S)c3ccccc32)c1	-15%[59 µM]	-15%	40µM*	-4%	?	0
COc1ccc2[nH]cc(CCNc3ncncc3-c3ccc(C(=O)N(C)C)cc3)c2c1	-27%[0.501 µM]	-7%	-23%	.	.	.
CC(C)C(NC(=O)c1ccccc1F)C(=O)NCc1ccccc1 (configuration not stated)	6%[59 µM]	?	16%	1%	27µM*	-1
COC(=O)Cc1c(C)nc2nc(-c3ccco3)[nH]n2c1=O	?	3%	56µM*	2%	-7%	-2
CCc1ccc(S(=O)(=O)c2nnn3c2nc(Nc2cc(OC)ccc2OC)c2sccc23)cc1	-20%[59 µM]	3%	.	.	.	.
Cn1c(-c2ccc(Br)cc2)cnc1NCc1ccc(C#N)cc1	25µM*	-10%	-14%	1%	-7%	2
O=C(O)CCCCCn1c(O)c(C=C2N=c3ccccc3=N2)sc1=S	8.9µM*	1%	?	-2%	-13%	0
COc1ccc(CNC(=O)Cc2c(C(=O)O)c(C)cn2C)cc1	5%[59 µM]	3%	.	.	.	.
CCc1nnc2c(Nc3ccc(N(CC)CC)cc3C)nc3ccccc3n12	18µM*	-3%	.	.	.	.
Cc1nc(SCn2nnc3ccccc3c2=O)nc(C)c1C	-3%[59 µM]	-14%	5%	-3%	-16%	0
CCOC(=O)c1[nH]c(C)c(/C(O)=C2\C(=O)C(=O)N(CCCN(CC)CC)C2c2cccnc2)c1C (configuration not stated)	.	-5%	.	.	-8%	-3
O=C(N/N=C/c1ccccn1)c1cccc([N+](=O)[O-])c1	?	-8%	-44%	-25%	-6%	0
SMILES	G9a block	VDR inhibitor	Sfp inh	Mm-Cpn inhibitor	PLK1 PBD block	CCT modulator
N#Cc1c(NC(=O)CSc2n[nH]c(Cc3ccccc3)n2)oc(-c2ccccc2)c1-c1ccccc1	3.5µM*	-16%	1%	2%	-5%	2
Oc1cccc(/C=N/N=C/c2cccc(O)c2O)c1O	32µM*	-16%	24%	-1%	3%	1
O=C(Nc1nnc(C2=COCCO2)o1)c1ccc(S(=O)(=O)N2CCOCC2)cc1	50µM*	0%	-9%	1%	-2%	-3
COc1cc(-c2nnc(SCC(=O)N3CCOCC3)o2)cc(OC)c1OC	40µM*	?	-4%	2%	?	1
Cc1cc(C)cc(NC(=O)CNS(=O)(=O)c2ccc3nc(C)sc3c2)c1	0%[59 µM]	3%	.	.	.	.
CCOc1ccc(-c2c(C)nn3c(-c4ccccc4)c(C(=O)NCCOC)cnc23)cc1OCC	-10%[59 µM]	10%	.	.	.	.
CCn1c2ccccc2c2cc(NS(=O)(=O)c3ccccc3C)ccc21	51%[59 µM]	-3%	18%	-1%	-9%	0
CCN(Cc1ccncc1)C(=O)c1cc(COc2ccc(F)cc2Cl)on1	.	1%	7%	0%	-3%	-1
CC(C)C(=O)NC(c1ccc([N+](=O)[O-])cc1)c1c(O)ccc2ccccc12 (configuration not stated)	?	2%	5%	1%	-1%	-1
COc1ccc(C2C3=C(Nc4ncnn42)c2ccccc2CCC3)cc1 (configuration not stated)	?	6%	4%	1%	-1%	-4
COc1nc2ccccc2nc1CCC(=O)O	39%	-6%	16%	1%	30µM*	0
COc1cccc(N2CCN(C(=O)c3cnc4c(-c5ccccc5)c(C)nn4c3C)CC2)c1	8%[59 µM]	-2%	.	.	.	.
Cn1cc(C(=O)O)c(=O)c2cc(S(=O)(=O)N3CCOCC3)ccc21	-1%[59 µM]	0%	.	.	.	.
O=[N+]([O-])c1ccc(Cl)c(/C=N/n2c(C3CCCCC3)n[nH]c2=S)c1	?	-3%	7%	-2%	-28%	-1
CC[C@H](C)[C@@H]1NC(=O)[C@@H](CC(C)C)NC(=O)[C@H](C(C)C)NC(=O)[C@H]2CSSC[C@H](NC1=O)C(=O)N2	.	.	.	.	2%	0
CCOCc1nnc(NC(=O)COC)s1	?	-2%	50µM*	2%	-27%	-1
Cc1ccc(CNCCNCCO)s1	40µM*	-11%	3%	1%	-18%	-4
CN(C)c1ccc(CNc2nc(-c3ccccc3)nn2S(C)(=O)=O)cc1	28µM*	18%	7%	2%	0%	1
Cc1ccc(S(=O)(=O)N2CN(CC3CCCO3)c3nc4ccccc4nc32)c(C)c1 (configuration not stated)	32µM*	-8%	-12%	-4%	-4%	-1
CCC(=O)OCC(=O)C1(OC(=O)CC)C(C)CC2C3C(Cl)CC4=CC(=O)C=C[C@@]4(C)C3C(O)C[C@@]21C (some centres not stated)	-23%[2.33 µM]	1%	2%	.	.	.
COCCNC(=O)NC1(C(F)(F)F)Oc2ccc(Cl)cc2O1 (configuration not stated)	40µM*	9%	1%	0%	-18%	-2
O=C1CCNc2ccc(-c3ccccc3)cc21	12%	-21%	?	-1%	9.5µM*	-5
